# Screens from PubChem BioAssay.
# Only some compounds are listed: those with a hit (about 7.6% of all), similar ones and a draw of the others.
# Cy5 interf NS3h = Cy5 fluorescence quenchers or enhancers, artefact control for HCV NS3 helicase inhibitor project, biochemical, ChemBridge library, Cy5 readout. fluorescence interference ratio at 100 µM. Cy5-dT15 DNA with NS3h, fluorescence interference; actives lie on both sides; signal over control mean, under 1 quenches. 16,000 compounds, 6% hits;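 active means compound fluorescence over control fluorescence at most 0.8, a quencher, or at least a set upper limit, an enhancer; inactive means ratio between 0.8 and the set upper limit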
# NS3h inh CB = HCV NS3 helicase inhibitors, primary screen, biochemical, fluorescence polarization, ChemBridge library; inhibition, % at 100 µM; Hepatitis C virus NS3 helicase; 16,000 compounds, 1.6% hits; NS3h Cy5-dT15 DNA binding; AID 687043, 2013;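 active means inhibition above the average over every tested compound plus 3 SD, cut at about 40% in these data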
# * = called active by the depositor.
SMILES,Cy5 interf NS3h,NS3h inh CB
CCCCOc1ccc(C(=O)NCCOc2ccc(C)c(C)c2)cc1,1,15
O=C(N/N=C\c1ccc(O)c([N+](=O)[O-])c1)/C(=C\c1ccc2c(c1)OCO2)NC(=O)c1ccccc1,1,5
CN(C)c1ccc(NC(=O)c2ccc(Cl)c([N+](=O)[O-])c2)cc1,0.32*,44*
CC12CC3(C)CC(C)(C1)CC(C(=O)NCCO)(C2)C3,1.3*,14
CC1=NN(C(=O)CSc2ccccn2)C(C)(O)C1 (stereo not given),0.88,6
Cc1ccc(C(=O)Nc2ccc(NC(=O)c3cccc(C)c3)cc2)cc1,0.95,-5
COc1ccc(N(CC(=O)Nc2cc(OC)ccc2OC)S(=O)(=O)c2ccc(OC)c(OC)c2)cc1,1.1,11
O=C(NCCN1CCOCC1)C(=O)NCc1ccc(Cl)cc1,1.3*,7
CN(C)c1cccc(C(=O)Nc2cccc(Br)c2)c1,1.1,-1
COC(=O)c1cc(C(=O)N2CCCC2)cc([N+](=O)[O-])c1,1.1,5
CC(C)OC(=O)c1cc2n(n1)C(C(F)(F)F)CC(c1cccs1)N2 (stereo not given),1,8
O=C(NC(CO)C(O)c1ccc([N+](=O)[O-])cc1)c1ccc2ccccc2n1 (stereo not given),0.62*,0
COc1ccccc1C1C(=C(O)c2ccccc2)C(=O)C(=O)N1c1cccc(Cl)c1 (stereo not given),0.95,-5
COc1cc(CC(=O)O)c([N+](=O)[O-])cc1OC,0.65*,-3
COc1ccc(S(=O)(=O)N(CC(=O)Nc2ccc(Br)cc2)c2ccc(C)cc2)cc1OC,0.68*,17
O=C1NC2=Nc3ccccc3NC(c3ccccc3)=C2C(c2cccc3ncccc23)N1 (stereo not given),1.1,5
CN(C)c1ccc(/C=C/C(=O)/C=C/c2ccc(N(C)C)cc2)cc1,0.98,6
COCCNC(=S)Nc1ccc(OC)cc1,0.77*,8
COc1ccc(C2C(=C(O)c3ccccc3)C(=O)C(=O)N2CC2CCCO2)cc1 (stereo not given),0.99,-10
Cc1c(Cl)cccc1NC(=O)c1cc2nc(-c3cccs3)cc(C(F)(F)F)n2n1,1.1,-10
Cc1cc(C)n(S(=O)(=O)c2ccc3c(c2)C(=O)c2cc(S(=O)(=O)n4nc(C)cc4C)ccc2-3)n1,0.64*,-57
COc1ccc(-n2c(O)c(C=Nc3ccc(Cl)cc3)c(=O)[nH]c2=O)cc1,0.78*,7
O=C1C2C3C=CC(C3)C2C(=O)N1c1cccc(-c2nc3ccccc3c(=O)o2)c1 (stereo not given),0.76*,15
CC(=O)c1ccc(NC(=O)c2cc3nc(-c4ccc(Br)cc4)cc(C(F)(F)F)n3n2)cc1,0.78*,10
CCOc1ccccc1NC(=O)CN(c1cccc([N+](=O)[O-])c1)S(=O)(=O)c1ccccc1,0.84,16
SMILES,Cy5 interf NS3h,NS3h inh CB
CCc1ccc(NC(=O)C(=O)NCCc2ccc(F)cc2)cc1,0.69*,2
Cc1n(N)c2ccccc2[n+]1C,1.1,6
CC(C)C(=O)NC(c1ccccc1)c1ccc2cccnc2c1O (stereo not given),1,6
COC(=O)c1cc2nc(-c3ccc(Br)cc3)cc(C(F)(F)F)n2n1,0.99,5
COc1ccc(C(=O)Nc2c(C)ccc3nsnc23)cc1,1,13
C/C(=N/N=C1\NC(=O)C(CC(=O)Nc2ccc(C(=O)O)cc2)S1)c1ccc([N+](=O)[O-])cc1 (stereo not given),1.1,7
O=C(Nc1ccc(F)cc1)C1CC1(c1ccccc1)c1ccccc1 (stereo not given),0.81,15
CCOc1ccc(C(=O)Nc2ccc(C)cc2[N+](=O)[O-])cc1Cl,1,7
COc1cc(NC(=O)c2ccc(F)cc2)cc([N+](=O)[O-])c1,1,0
O=C(Nc1nc(-c2ccccc2)cs1)C1CC2CCC1C2 (stereo not given),1.1,11
COc1ccc(CC(=O)NCC2CCCO2)cc1OC (stereo not given),1.1,1
Cc1ccc(C(=O)Nc2ccccc2)cc1[N+](=O)[O-],0.63*,10
COc1cccc(C(=O)N2CCN(C3CC4CCC3C4)CC2)c1 (stereo not given),0.68*,-10
O=C(Nc1ccc(Nc2ccccc2)cc1)c1ccc([N+](=O)[O-])cc1,0.95,17
Cc1ccc(N2CCN(CC(O)Cn3c4ccccc4c4ccccc43)CC2)cc1 (stereo not given),0.96,-4
C=C(C)C(=O)Nc1cccc(C(=O)NCC(C)C)c1,1.1,-4
O=C(NCC1CCCO1)c1nc2nc(-c3ccccc3)cc(C(F)(F)F)n2n1 (stereo not given),0.92,-2
Nc1nonc1C(=O)NCCNC(=O)c1cccc(Br)c1,0.71*,14
COC(=O)c1cc(C(=O)Nc2ccccc2C(N)=O)cc([N+](=O)[O-])c1,0.96,6
COc1ccc2c(-c3ccccc3)cc(=O)[nH]c2c1,0.98,2
CCOc1cccc(NC(=O)/C(C#N)=C\c2ccc(N(C)C)c(Br)c2)c1,0.97,4
